From PubChem BioAssay AID720664 (National Center for Advancing Translational Sciences (NCATS), 2013)
Records with an inconclusive call do not appear. Calls of active or inactive are those of the source. Calls follow the shape of the dose curve; as a rule, active = well fitted inhibition curve with a large enough effect; inconclusive = small, poorly fitted or top-dose-only effect; inactive = flat fitted curve, though single readings scatter.

biological target: Galactokinase (Homo sapiens) (UniProt P51570); assay: qHTS for Inhibitors of Human Galactokinase (GALK): SAR round 3; settings: ADP detection luminescence, 1 h; series mostly up to 57.5 µM; activity change, negative = inhibition: at the top concentration
Outline: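 Cherry-picked actives were retested in quantitative dose format against 5 nM human galactokinase, using 100 µM galactose and 35 µM ATP at pH 8.0 (HEPES, MgCl2, NaCl). After 1 h at room temperature, product was quantified by luminescence.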

Galactokinase (Homo sapiens), sequence (P51570 whole entry, looked up): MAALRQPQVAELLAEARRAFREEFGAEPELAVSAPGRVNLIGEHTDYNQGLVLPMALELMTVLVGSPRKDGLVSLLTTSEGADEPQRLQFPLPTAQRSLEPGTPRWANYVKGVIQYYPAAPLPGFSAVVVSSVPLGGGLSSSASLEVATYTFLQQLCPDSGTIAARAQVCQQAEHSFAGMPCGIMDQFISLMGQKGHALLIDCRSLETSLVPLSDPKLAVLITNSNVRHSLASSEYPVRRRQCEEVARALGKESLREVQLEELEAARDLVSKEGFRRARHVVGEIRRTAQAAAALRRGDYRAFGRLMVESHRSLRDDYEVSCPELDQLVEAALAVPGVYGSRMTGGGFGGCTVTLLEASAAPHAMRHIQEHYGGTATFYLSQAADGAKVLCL

Compound | activity change, negative = inhibition | Potency
O=C1CC(c2ccccc2)CC2=C1C1(CCCCC1)N=C(Nc1nc3ccccc3o1)N2 (centres undefined) | 3.27% (inactive) | –
O=C1CCCC2=C1C(c1[nH]ncc1Cl)N=C(Nc1nc3cc(F)ccc3o1)N2 (centres undefined) | 0.642% (inactive) | –
CC(C)c1nc(Nc2nc3ccccc3o2)nc2c1CCCC2 | -2.24% (inactive) | –
O=C1CCCC2=C1C(c1cccnc1)N=C(Nc1nc3ccccc3o1)N2 (centres undefined) | -15.6% (inactive) | –
O=C1CCCC2=C1C(c1cccc(C(F)(F)F)c1)N=C(Nc1nc3ccccc3o1)N2 (centres undefined) | -8.12% (inactive) | –
O=c1cc(CN2CCCN(c3ccc(C(F)(F)F)cn3)CC2)nc2ccccn12 | -2.21% (inactive) | –
CCC1CCC2(C1)N=C(Nc1nc3ccccc3o1)NC1=C2C(=O)CCC1 (centres undefined) | – | inactive
O=C1CCCC2=C1C(c1[nH]ncc1Cl)N=C(Nc1nc3c(Cl)cccc3o1)N2 (centres undefined) | -2.85% (inactive) | –
O=C1CCCC2=C1C(c1[nH]ncc1Cl)NC(=NCCc1ccc(O)cc1)N2 (centres undefined) | 3.03% (inactive) | –
O=C1CCCC2=C1C1(CCCC1)N=C(Nc1nc3cc(-c4ccccc4)ccc3o1)N2 | -10.9% (inactive) | –
O=C1C2=C(CN1Cc1ccccc1)NC(Nc1nc3ccccc3o1)=NC2c1ccccc1Cl (centres undefined) | -1.63% (inactive) | –
CC1(C)N=C(Nc2nc3ccccc3o2)NC2=C1C(=O)CCC2 | -19.7% (inactive) | –
O=C1CCCC2=C1C(c1ccccc1I)N=C(Nc1nc3ccccc3o1)N2 (centres undefined) | – | 6.11 µM (active)
CC1=C(C(=O)Nc2noc3ccccc23)C2(CCCC2)N=C(Nc2nc3ccccc3o2)N1 | 2.5% (inactive) | –
CCc1ccc2oc(=O)cc(CN3CCN(c4ccccc4F)CC3)c2c1 | 4.45% (inactive) | –
CC(C)CN1CC2=C(C1=O)C(c1ccccc1Cl)N=C(Nc1nc3ccccc3o1)N2 (centres undefined) | -8.14% (inactive) | –
O=C1CCCC2=C1C(c1ccncc1)N=C(Nc1nc3ccccc3o1)N2 (centres undefined) | -5.76% (inactive) | –
COc1cccc(C2N=C(Nc3nc4ccccc4o3)NC3=C2C(=O)CCC3)c1 (centres undefined) | -29% (inactive) | –
Cn1ncc(Cl)c1C1N=C(Nc2nc3ccccc3o2)NC2=C1C(=O)CCC2 (centres undefined) | -5.52% (inactive) | –
O=C1CCCC2=C1C(c1[nH]ncc1Cl)N=C(c1nc3ccccc3o1)N2 (centres undefined) | 1.55% (inactive) | –

Compound | activity change, negative = inhibition | Potency
O=C1CCCC2=C1C(c1[nH]ncc1Cl)NC(=NCCc1cccnc1)N2 (centres undefined) | 1.96% (inactive) | –
CC1=C(C(=O)Nc2noc3ccccc23)C(c2nn(C)cc2Cl)N=C(Nc2nc3ccccc3o2)N1 (centres undefined) | 2.33% (inactive) | –
O=C1CCCC2=C1C(c1[nH]ncc1Cl)NC(=NCc1ccccn1)N2 (centres undefined) | 1.69% (inactive) | –
O=C1CCCC2=C1C(c1[nH]ncc1Cl)N=C(Nc1nccs1)N2 (centres undefined) | 2% (inactive) | –
CC1=C(C(=O)c2ccccc2)C(c2ccccc2Cl)N=C(Nc2nc3ccccc3o2)N1 (centres undefined) | -4.91% (inactive) | –
O=C1CCCC2=C1C(c1[nH]ncc1Cl)N=C(Nc1nc3c(Br)cccc3o1)N2 (centres undefined) | -4.45% (inactive) | –
Cn1cccc1CN=C1NC2=C(C(=O)CCC2)C(c2[nH]ncc2Cl)N1 (centres undefined) | -1.27% (inactive) | –
Cc1nc(Nc2nc3ccccc3o2)nc2c1CCCC2 | -1.21% (inactive) | –
O=C1CCCC2=C1C(c1[nH]ncc1Cl)N=C(Nc1nc3ccc(Cl)cc3o1)N2 (centres undefined) | -5.94% (inactive) | –
O=C1CCCC2=C1C(c1cccnc1Cl)N=C(Nc1nc3ccccc3o1)N2 (centres undefined) | -21.4% (inactive) | –
O=C1CCCC2=C1C(c1[nH]ncc1Cl)NC(=NCCc1ccccc1)N2 (centres undefined) | 0.974% (inactive) | –
Cc1ccc(C2N=C(Nc3nc4ccccc4o3)NC3=C2C(=O)CCC3)cc1 (centres undefined) | -4.94% (inactive) | –
Cc1ccc2oc(NC3=NC(c4ccccc4Cl)C4=C(CCCC4=O)N3)nc2c1 (centres undefined) | – | 6.11 µM (active)
O=C1CCCC2=C1C1(CCCC1)N=C(Nc1nc3ccccc3o1)N2 | -28.9% (inactive) | –
O=C1CCCC2=C1C(c1[nH]ncc1Cl)N=C(Nc1nc3ccccc3s1)N2 (centres undefined) | -4.86% (inactive) | –
COc1ccccc1C1N=C(Nc2nc3ccccc3o2)NC2=C1C(=O)CCC2 (centres undefined) | -17.2% (inactive) | –
CN(Cc1ccccc1)C(=O)C1CCN(Cc2cccc3ccccc23)CC1 | 1.16% (inactive) | –
O=C1CCCC2=C1C1(CCCC1)N=C(Nc1nc3cc4ccccc4cc3o1)N2 | 1.6% (inactive) | –
CC1=C(C(=O)n2ccc3ccccc32)C(c2ccccc2Br)N=C(Nc2nc3ccccc3o2)N1 (centres undefined) | -5.19% (inactive) | –
